# The supplement of paper PMC6555819
# Test system: VDR:RXRa (NR concentration 270 nM, RXRa partner concentration 90 nM)
# Test: PBM binding z-score (relative to random genomic background probes); higher = stronger binding; sequences stand for … in GC…GCGATTGACAGCGTAGAATGAAGG
# Method: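 Protein-binding microarray (Agilent 4x180K custom design, double-stranded 60-nt probes: 5' GC cap, 34-nt variable region, 24-nt constant primer region; full probe sequence given). Purified or IVT nuclear receptor:RXRα heterodimers (3:1 NR:RXRα, mostly 270:90 nM) or homodimers were incubated for 1 h in PBS with 2% milk and no ligand, then detected with Alexa488 antibodies. Fluorescence from o1-orientation probes (~5 replicates averaged) was converted to z-scores against 500 random hg19 background probes. Variable regions are seed direct-repeat (DR0–DR5) sites, all their single-nucleotide variants and half-site ablations.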
row,Sequence,PBM binding z-score
1,GTACCAAGGTGAATAGGTCTTTGATGAGTAGGCG,0.495
2,TCTGCTAGGTCAACGACGGTCAGCTAATCTGCTA,2
3,TCGGGTAGGTTAGTCGGGGCATTCAGCCAACATA,2.88
4,CGAACGAGGGCATGAGTTGATAGCCAATGCCGAT,1.09
5,GCTTACGGGGCAAAGGTTATAGCATGAATAGAAT,2.08
6,GATACAGGGACAGCTAGAGGCCAGAGTATGGAAA,-0.526
7,TCTTGTAGATCAAGCAGGTTAACAAAGCCTGAGT,0.729
8,ATACCAAGGTGATCGTGAGGTCGTTGATACTAAC,3.23
9,TCTTCTAGGTCAACGATGGTCAGCTAATCTGCTA,2.41
10,GGGACTGGGGCATCAGCAGGTTACCATAACTTAA,0.674
11,TCAGATAGGTAATACAGGTGAAAGTCGGCATCTA,0.887
12,TGTTAAAGTTCAAAGGTAACGTAAGTATCCACAC,4.87
13,TCGAGTGGGTTAGGGGCATTCAGAATGGCGTCGA,1.04
14,TGAATGAGGTTAAAGATCAAGGAACGTGGCGTCG,2.09
15,CAAACTAGGCCACAGAGGTCAAAGTCCGTGCGTA,6.29
16,CCTTACGGGTCACTCCAGGTTATAGCGTCGGAGT,4.14
17,GCTAGCAGGCCATTTGGGTCACTCAATGACGGGC,0.933
18,TCTCGGAGGACACGAAAGATCAGAGCTCGACATC,0.0612
19,CGAAATAGGTCAGAACAGGACAGTGAAGGATGAT,1.71
20,GCTGCTAGGTCAACTGATGGTCAGGTAAAGCTCG,1.69

row,Sequence,PBM binding z-score
1,GGAACGAGGGCAACGTTGATAGCATCTGTCGACG,0.229
2,GTACCAAGGTTAATAGGTCGTTGATGAGTAGGCG,2.23
3,TCATATAGGTAAATGCTAGGTGAGAGTCCGATCT,0.644
4,TGTATTAGTTGATTAGGGCAACCGAAACAGCGGA,0.00753
5,TTTTGTAGATCAATAGAGGTTAAGAAAGTGCGCT,2.09
6,CGAACTAGGTCAGAACAGGACAGTGAAGGATGAT,0.634
7,CATGCAGGGTCAGCTAGGCCAGAGTAGGGACGGC,3.97
8,ATATGTAGGTTAAGGGTCGTTCAGGTTGGTTCGC,3.88
9,CGTCAAAGTTCAACTAAGGTACCGTAAAGCACGC,4.4
10,CCTAGTTGGTCAGGAGGTCAAACACCGGATATGA,4.09
11,TCTATTAGTTGAAGGGCAGCCGACGAGTCCGTTT,0.97
12,TCTAGTTGGTCACGGAGGTCGCACACGACGGGTA,4.06
13,CTACCAAGGTGCACAAGGTCGTTGATTACTATTC,3.17
14,ATCTCTACGTAACCAAGTTCAGTGAATGCCGAAC,1.17
15,TCAGACAGGTGAAGGAAACTCAGGTACGCAGTCG,0.447
16,TAGCCTAGGTCGTTGGGCCAGTATAGTACGCATC,0.153
17,TCTAGCAGGCCTGAGGGTCACTCAAGAGGTACGG,1.9
18,TCATATAGGTAATCCAGGTGAAAGTCGGCATCTA,1.1
19,TCATATAGGTAAAGGTTAAAGTCGAACGATATGA,1.98
20,ATCTCTAGGTAAAGATAGTTCGGTGAATGCAAAT,0.244
